Assay results: PubChem BioAssay (NCATS)
Records with an inconclusive call do not appear. Active and inactive are the calls of the source. Unless noted, calls come from the whole dose curve; as a rule, active = well fitted curve in the direction sought with a large enough effect; inconclusive = small, poorly fitted or top-dose-only effect, or another doubt; inactive = no such curve, though single readings can be large; an effect the other way counts as inactive or inconclusive.

Assays:
[1] = Cell Viability - BJ (AID 421; calls by dose curve;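 note: potency is the fitted concentration of half-maximal effect; cells exposed to compound for 40 hours at 37 °C before readout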); conditions: BJ fibroblast viability, qHTS
Summary of the method: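 Cytotoxicity as drop in intracellular ATP (CellTiter-Glo, 20 min RT) after 40 hr compound exposure of BJ fibroblasts at 37 °C. Titrations scaled between DMSO and 100 uM tamoxifen, Hill-fitted for AC50.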

[2] = Cell Viability - Jurkat (AID 426;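 active = dose-dependent loss of cell ATP signal giving a full or clear fitted curve, ranked by lower potency value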; note: potency is the fitted concentration of half-maximal effect); conditions: qHTS
Summary of the method: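 Jurkat (Clone E6-1) cells, 5000/well in complete medium, exposed to compounds for 40 hr at 37C; intracellular ATP measured by CellTiter-Glo luminescence after 20 min at room temperature. AC50 from Hill fits.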

[3] = Cell Viability - Hek293 (AID 427;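 active = compounds whose dose-response curve shows a full or clear partial loss of cell viability, called from curve shape rather than a numeric limit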;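 note: potency is the fitted concentration of half-maximal effect; cells exposed to compound for 40 hours at 37 °C before reading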); conditions: qHTS
Summary of the method: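 Luminescent ATP content (CellTiter-Glo, 20 min at room temperature) was measured after a 40 hr, 37 °C compound exposure of HEK293 cells. AC50 values came from Hill-equation fits of qHTS concentration-response data normalized to DMSO and 100 uM tamoxifen.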

[4] = Cell Viability - HepG2 (AID 433; calls by dose curve;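 note: potency is the fitted concentration of half-maximal effect; potency for ATP loss meaning cytotoxicity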); conditions: qHTS
Summary of the method: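 Cytotoxicity is scored as loss of intracellular ATP in HepG2 cells exposed to compounds for 40 h. Concentration-response curves, normalized to DMSO and 100 uM tamoxifen, give AC50 values.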

[5] = Cell Viability - MRC5 (AID 434; calls by dose curve;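 note: potency is the fitted concentration of half-maximal effect; potency reflects cytotoxicity seen as loss of intracellular ATP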); conditions: MRC5 lung fibroblast viability, qHTS
Summary of the method: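 MRC5 normal human lung fibroblasts (1500/well) were treated with compounds for 40 hr at 37 °C in complete medium, and viable cells were measured as intracellular ATP by CellTiter-Glo luminescence. AC50 came from Hill fits, normalized to DMSO and 100 uM tamoxifen.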

[6] = Cell Viability - SK-N-SH (AID 435; calls by dose curve;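 note: potency is the fitted concentration of half-maximal effect; compound exposure lasted 40 h at 37 °C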); conditions: SK-N-SH neuroblastoma cell viability qHTS
Summary of the method: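 Cells seeded at 1500 per well and incubated 5 hr at 37 °C. Compound added, then 40 hr at 37 °C. CellTiter-Glo added, 20 min at room temperature, luminescence read.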

[7] = biological target: Mitogen-activated protein kinase 10 (Mus musculus) (UniProt Q61831); experiment: JNK3 AlphaScreen Assay (AID 530; active = well fitted curve in either direction with a large enough effect, not every such curve was filed as active;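 note: kinase came from lysate of stimulated human HepG2 cells; signal reports phosphorylation of biotinylated GST-cJun 1-79 at Ser73 with 10 µM ATP; % is set by controls: 0 for no effect and ±100 for the full control effect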); conditions: JNK3 lysate, c-Jun phosphorylation; series mostly up to 57.1 µM
Summary of the method: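 Inhibitors reduce antibody binding to phosphorylated biotin-cJun, lowering AlphaScreen luminescence. Lysates from HepG2 cells pre-activated by IL-1beta plus TNF-alpha supplied JNK3; compounds were titrated.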

[8] = Cell Viability - N2a (AID 540); conditions: N2a mouse neuroblastoma cell viability; at 92.2 µM (top of the series);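 note: plate controls were DMSO alone for no effect and tamoxifen control for full effect; nearly all actives have a fitted effect of over 45% in size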
Summary of the method: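 Mouse neuroblastoma N2a cells, 1500/well, exposed to compounds 40 h at 37 °C in complete medium. Viability measured as cellular ATP by CellTiter-Glo luminescence; AC50 from Hill fits of concentration-response.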

[9] = Cell Viability - NIH 3T3 (AID 541); conditions: NIH 3T3 cell viability, qHTS; activity change, negative = cytotoxicity: at 92.2 µM (top of the series);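 note: plate controls were DMSO alone for no effect and tamoxifen positive control for full effect; nearly all actives have a fitted effect of over 25% in size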
Summary of the method: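 Mouse NIH 3T3 fibroblasts, 1000 cells/well, rested 5 hr at 37 °C, then exposed to compound for 40 hr at 37 °C in complete medium. Viability read as intracellular ATP by CellTiter-Glo luminescence; AC50 from Hill-equation fits of concentration-response data.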

[10] = Cell Viability - HUV-EC-C (AID 542); conditions: HUV-EC-C endothelial cell viability, qHTS; series mostly up to 92.2 µM; note: % is set by controls: 0 for no effect and ±100 for the full control effect; nearly all actives have a fitted effect of over 35% in size
Summary of the method: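 HUV-EC-C human vascular endothelial cells, 1000/well, exposed to compound for 40 hr at 37 °C in complete medium. Intracellular ATP was read by CellTiter-Glo luminescence. AC50 came from Hill-equation fits of concentration-response data.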

[11] = Cell Viability - H-4-II-E (AID 543); conditions: H-4-II-E rat hepatoma viability; series mostly up to 92.2 µM; note: % is set by controls: 0 for no effect and ±100 for the full control effect; nearly all actives have a fitted effect of over 35% in size
Summary of the method: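 Rat hepatoma H-4-II-E cells, 1500 per well, treated 40 h at 37 °C in complete medium. Cellular ATP read by CellTiter-Glo luminescence; AC50 from Hill fits of concentration-response.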

[12] = Cell Viability - Renal Proximal Tubule (AID 545); conditions: renal proximal tubule cells viability; at 91.7 µM (top of the series), primary cells of rat origin unless noted; note: nearly all actives have a fitted effect of over 40% in size
Summary of the method: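 Cytotoxicity is scored as a concentration-dependent drop in cellular ATP in primary rat renal proximal tubule cells exposed for 40 hr. AC50 derives from Hill modelling.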

[13] = Cell Viability - Mesenchymal (AID 546); conditions: mesenchymal cells viability, qHTS; series mostly up to 91.7 µM;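 note: cells exposed to compound for 40 hours before reading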
Summary of the method: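 Normal human renal glomerulus-derived kidney mesenchymal cells, 1000 per well in complete medium, were treated with compounds for 40 hr at 37 °C. Viability was read as intracellular ATP by CellTiter-Glo luminescence; AC50 values came from Hill-equation fits of qHTS concentration-response data.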

[14] = Cellular Toxicity (caspase-3) HepG2 (AID 654); conditions: HepG2 caspase-3 activation, luminescence, 0% = DMSO only, 100% = tamoxifen; series mostly up to 92.2 µM;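 note: cells exposed to compound for 16 hours before reading; 0% = DMSO alone and 100% = caspase signal from 100 µM tamoxifen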
Summary of the method: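 HepG2 cells (1500/well) were treated 16 h at 37 °C in complete medium, then caspase 3/7 activity was read by Caspase-Glo luminescence. Data were normalized to DMSO and 100 uM tamoxifen; AC50 came from Hill-equation fits of qHTS concentration-response.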

[15] = Cellular Toxicity (caspase-3) Jurkat (AID 655); conditions: Jurkat caspase-3 activation, luminescence, DMSO = 0%, tamoxifen = 100%; at 92.2 µM (top of the series);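 note: cells exposed to compound for 16 h at 37 °C before reading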
Summary of the method: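 Caspase 3/7 activation is scored as increased luminescence in Jurkat cells cultured with compound for 16 hours in complete medium. AC50 values come from Hill fits of qHTS concentration-response data normalized to DMSO and 100 uM tamoxifen controls.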

[16] = Cellular Toxicity (caspase-3) HUV-EC-C (AID 656); conditions: HUV-EC-C cells, caspase-3 activation (apoptosis), vehicle = 0, 100 µM tamoxifen = 100%; series mostly up to 92.2 µM
Summary of the method: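 Read-out: luminescence proportional to caspase 3/7 activity, measured 20 min after adding Caspase-Glo 3/7 reagent. Cells (HUV-EC-C) had received compound for 16 hr at 37°C. Increases relative to DMSO and 100 uM tamoxifen gave concentration-response AC50 values.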

[17] = Cellular Toxicity (caspase-3) SHSY5Y (AID 657); conditions: SH-SY5Y caspase-3 activation, DMSO zero, 10 µM staurosporine = 100%; series mostly up to 91.7 µM
Summary of the method: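 Cells plated and incubated 5 h at 37 °C, dosed over a concentration range, incubated 16 h, then given Caspase-Glo 3/7 reagent for 1 h at room temperature before luminescence reading. Staurosporine (10 uM) defined full stimulation.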

[18] = Cellular Toxicity (caspase-3) BJ (AID 658); conditions: BJ fibroblasts, luminescence, normalized: DMSO 0%, staurosporine 100%; series mostly up to 91.7 µM
Summary of the method: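 Luminescent aminoluciferin-substrate cleavage reports caspase 3/7 activity in normal human BJ fibroblasts after 16 hr compound exposure at 37 °C. Normalized to DMSO (basal) and 10 uM staurosporine (100%); AC50 from Hill fit of concentration-response.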

[19] = Cellular Toxicity (caspase-3) MRC-5 (AID 659); conditions: MRC-5 cells, luminescence, normalized: DMSO 0%, 10 µM staurosporine 100%; series mostly up to 91.7 µM
Summary of the method: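 Luminescence from caspase-cleaved aminoluciferin substrate (Caspase-Glo 3/7, 1 hr RT) reports caspase 3/7 activity in MRC-5 lung fibroblasts after 16 hr compound exposure. Normalized to DMSO basal and 10 uM staurosporine as 100%; AC50 from Hill fits.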

[20] = Cellular Toxicity (caspase-3) Mesangial (AID 660); conditions: mesangial cells, normalized: DMSO 0%, 100 µM tamoxifen 100%; series mostly up to 91.7 µM;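 note: cells exposed to compound for 16 h before the caspase read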
Summary of the method: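 Human renal glomerular mesangial cells, 1000/well, 5 h at 37 C before 16 h compound treatment. Caspase-Glo 3/7 luminescence after 20 min; normalized to DMSO and 100 uM tamoxifen, AC50 from Hill fit.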

[21] = Cellular Toxicity (caspase-3) SK-N-SH (AID 661); conditions: SK-N-SH caspase-3 activation, qHTS, DMSO as zero, staurosporine as full; series mostly up to 91.7 µM
Summary of the method: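 Human SK-N-SH neuroblastoma cells, 1500/well, were exposed to compounds for 16 hours at 37 °C. Caspase-Glo 3/7 luminescence was normalized to DMSO (basal) and 10 uM staurosporine (100%), and AC50 came from a Hill fit.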

[22] = Cellular Toxicity (caspase-3) H-4-II-E (AID 663); conditions: H-4-II-E rat hepatoma, scaled: DMSO 0%, 100 µM tamoxifen 100%; series mostly up to 92.2 µM;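 note: cells exposed to compound for 16 hr before readout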
Summary of the method: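 Luminescence from caspase-cleaved aminoluciferin substrate, read 20 min after reagent addition, reports caspase 3/7 activation in rat H-4-II-E cells after 16 hr compound exposure. Normalized to DMSO (basal) and 100 uM tamoxifen (100%); AC50 from Hill fits.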

[23] = Cellular Toxicity (caspase-3) Hek293 (AID 664); conditions: HEK293 caspase-3 activation, DMSO = 0%, 100 µM tamoxifen = 100%; series mostly up to 92.2 µM;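 note: cells exposed to compound for 16 h at 37 °C before readout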
Summary of the method: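 HEK293 cells in complete medium treated 16 h at 37 °C, then Caspase-Glo 3/7 luminescence read after 20 min at room temperature. Normalized to DMSO and 100 uM tamoxifen; AC50 from Hill fit of concentration-response.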

Cc1ccc([N+](=O)[O-])cc1C
inactive: Potency [1] > 92 µM | Potency [2] > 92 µM | Potency [3] > 92 µM | Potency [4] > 92 µM | Potency [5] > 92 µM | Potency [6] > 92 µM | outcome [7] | activity change, negative = cytotoxicity [8] -25% | activity change, negative = cytotoxicity [9] -7.46% | Potency [10] | Potency [11] | activity change, negative = cytotoxicity [12] -10.6% | outcome [13] | outcome [14] | caspase-3 activation [15] -0.46% | outcome [16] | outcome [17] | outcome [18] | outcome [19] | outcome [20] | outcome [21] | outcome [22] | outcome [23]
